# Data: the supplement of paper PMC8728848
# Many of the other results were omitted from the sample, so the strongest signals are more common in it than they were.
# What was measured:
# Test in all cases: glycan array binding signal (z-score within array); higher = stronger binding
# Conditions in all cases: glycan notation: IUPAC condensed, linker removed
# [1] = molecular target: Fuc(a1-2)Gal(b1-3)GalNAc
# Outline: (§1)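 Columns mapping to the same glycan were averaged after glycan names were converted to IUPAC-condensed notation. The data come from 3228 arrays in the Consortium for Functional Glycomics database, limited to those with an available protein sequence. Binding is reported as a within-array Z-score averaged across arrays of one protein sequence and across linkers.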
# [2] = molecular target: Fuc(a1-2)Gal(b1-3)GlcNAc(b1-2)Man(a1-3)[Fuc(a1-2)Gal(b1-3)GlcNAc(b1-2)Man(a1-6)]Man(b1-4)GlcNAc(b1-4)GlcNAc
# Outline: as §1
# [3] = molecular target: Fuc(a1-2)Gal(b1-3)[Fuc(a1-4)]GlcNAc(b1-3)[Gal(b1-4)GlcNAc(b1-6)]Gal(b1-4)Glc
# Outline: as §1
# [4] = molecular target: Fuc(a1-2)Gal(b1-4)GlcNAc(b1-2)Man(a1-3)[Fuc(a1-2)Gal(b1-4)GlcNAc(b1-2)Man(a1-6)]Man(b1-4)GlcNAc(b1-4)[Fuc(a1-6)]GlcNAc
# Outline: as §1
# [5] = molecular target: Fuc(a1-2)Gal(b1-4)GlcNAc(b1-3)Gal(b1-4)GlcNAc(b1-2)Man(a1-3)[Fuc(a1-2)Gal(b1-4)GlcNAc(b1-3)Gal(b1-4)GlcNAc(b1-2)Man(a1-6)]Man(b1-4)GlcNAc(b1-4)GlcNAc
# Outline: as §1
# [6] = molecular target: Fuc(a1-2)Gal(b1-4)[Fuc(a1-3)]GlcNAc(b1-3)Gal(b1-4)[Fuc(a1-3)]GlcNAc
# Outline: as §1
# [7] = molecular target: Fuc(a1-2)[Gal(a1-3)]Gal(b1-3)GlcNAc(b1-2)Man(a1-3)[Fuc(a1-2)[Gal(a1-3)]Gal(b1-3)GlcNAc(b1-2)Man(a1-6)]Man(b1-4)GlcNAc(b1-4)[Fuc(a1-6)]GlcNAc
# Outline: as §1
# [8] = molecular target: Fuc(a1-2)[Gal(a1-3)]Gal(b1-4)GlcNAc(b1-2)Man(a1-3)[Fuc(a1-2)[Gal(a1-3)]Gal(b1-4)GlcNAc(b1-2)Man(a1-6)]Man(b1-4)GlcNAc(b1-4)GlcNAc
# Outline: as §1
# [9] = molecular target: Fuc(a1-2)[GalNAc(a1-3)]Gal(b1-3)GlcNAc(b1-3)GalNAc
# Outline: as §1
# [10] = molecular target: Fuc(a1-2)[GalNAc(a1-3)]Gal(b1-4)GlcNAc(b1-2)Man(a1-3)[Fuc(a1-2)[GalNAc(a1-3)]Gal(b1-4)GlcNAc(b1-2)Man(a1-6)]Man(b1-4)GlcNAc(b1-4)[Fuc(a1-6)]GlcNAc
# Outline: as §1
# [11] = molecular target: Fuc(a1-2)[GalNAc(a1-4)]Gal(b1-4)GlcNAc
# Outline: as §1
# [12] = molecular target: Fuc(a1-3)GlcNAc
# Outline: as §1
# [13] = molecular target: Gal(a1-2)Gal
# Outline: as §1
# [14] = molecular target: Gal(a1-3)Gal(b1-3)GlcNAc
# Outline: as §1
# [15] = molecular target: Gal(a1-3)Gal(b1-3)GlcNAc(b1-2)Man
# Outline: as §1
# [16] = molecular target: Gal(a1-3)Gal(b1-3)GlcNAc(b1-6)GalNAc
# Outline: as §1
# [17] = molecular target: Gal(a1-3)Gal(b1-4)Glc
# Outline: as §1
# [18] = molecular target: Gal(a1-3)Gal(b1-4)GlcNAc(b1-6)GalNAc
# Outline: as §1
# [19] = molecular target: Gal(a1-3)GalNAc
# Outline: as §1
# [20] = molecular target: Gal(b1-3)GalNAc(a1-3)[Fuc(a1-2)]Gal(b1-4)Glc
# Outline: as §1
# [21] = molecular target: Gal(b1-3)GlcNAc(b1-3)Gal(b1-4)GlcNAc(b1-3)Gal(b1-4)GlcNAc(b1-2)[Gal(b1-3)GlcNAc(b1-3)Gal(b1-4)GlcNAc(b1-3)Gal(b1-4)GlcNAc(b1-6)]Man(a1-6)[Gal(b1-3)GlcNAc(b1-3)Gal(b1-4)GlcNAc(b1-3)Gal(b1-4)GlcNAc(b1-2)Man(a1-3)]Man(b1-4)GlcNAc(b1-4)[Fuc(a1-6)]GlcNAc
# Outline: as §1
# [22] = molecular target: Gal(b1-4)GalNAc(a1-3)[Fuc(a1-2)]Gal(b1-4)GlcNAc
# Outline: as §1
# [23] = molecular target: Gal(b1-4)GlcNAc(b1-2)Man(a1-6)[Man(a1-3)]Man(b1-4)GlcNAc(b1-4)GlcNAc
# Outline: as §1
# [24] = molecular target: Gal(b1-4)GlcNAc(b1-3)Gal(b1-4)GlcNAc(b1-3)Gal(b1-4)GlcNAc(b1-2)Man(a1-3)[Gal(b1-4)GlcNAc(b1-3)Gal(b1-4)GlcNAc(b1-3)Gal(b1-4)GlcNAc(b1-2)Man(a1-6)]Man(b1-4)GlcNAc(b1-4)GlcNAc
# Outline: as §1
# [25] = molecular target: Gal(b1-4)GlcNAc(b1-3)Gal(b1-4)GlcNAc(b1-3)Gal(b1-4)GlcNAc(b1-3)Gal(b1-4)GlcNAc(b1-2)Man(a1-3)[Gal(b1-4)GlcNAc(b1-3)Gal(b1-4)GlcNAc(b1-3)Gal(b1-4)GlcNAc(b1-3)Gal(b1-4)GlcNAc(b1-2)Man(a1-6)]Man(b1-4)GlcNAc(b1-4)[Fuc(a1-6)]GlcNAc
# Outline: as §1
# [26] = molecular target: Gal(b1-4)GlcNAc(b1-3)Gal(b1-4)GlcNAc(b1-3)Gal(b1-4)GlcNAc(b1-3)Gal(b1-4)GlcNAc(b1-3)Gal(b1-4)GlcNAc(b1-3)Gal(b1-4)GlcNAc(b1-2)Man(a1-3)[Gal(b1-4)GlcNAc(b1-3)Gal(b1-4)GlcNAc(b1-3)Gal(b1-4)GlcNAc(b1-3)Gal(b1-4)GlcNAc(b1-3)Gal(b1-4)GlcNAc(b1-3)Gal(b1-4)GlcNAc(b1-2)Man(a1-6)]Man(b1-4)GlcNAc(b1-4)GlcNAc
# Outline: as §1
# [27] = molecular target: Gal(b1-4)GlcNAc(b1-3)Gal(b1-4)GlcNAc(b1-3)GalNAc
# Outline: as §1
# [28] = molecular target: Gal(b1-4)GlcNAc(b1-3)GalNAc
# Outline: as §1
# [29] = molecular target: Gal(b1-4)GlcNAc(b1-6)[Gal(b1-4)GlcNAc(b1-3)]GalNAc
# Outline: as §1
binder,measurement,setting,value
CPA (Cicer arietinum) (protein) MAFSYLNLVLVTLTTLFFLQTTKVKSQKSVSFHITNFTISRPSITLQGTAEFLPNVLLLNDIEHPVFVVGRALYSKPITLWNNKTGKVASFVTSFTFDVQDLKKTVPGHGLVFFLAPSGSEIPFSSDGGNLGVVDGKNAFNRFVGVEFDNFVNSWDPKYSHVGINVNSLISTKTVKWNRVSGELVKVSIVYDSVSTTLTVIVTYKNGQISILSQLVDLKAVLPDTVNIGFSASTTLVSPRQLHNIHSWSFTSTFET,glycan array binding signal (z-score),[1],-0.424
same,glycan array binding signal (z-score),[2],3.79
same,glycan array binding signal (z-score),[3],-0.072
same,glycan array binding signal (z-score),[4],0.297
same,glycan array binding signal (z-score),[5],0.012
same,glycan array binding signal (z-score),[6],-0.681
same,glycan array binding signal (z-score),[7],-0.184
same,glycan array binding signal (z-score),[8],0.562
same,glycan array binding signal (z-score),[9],3.66
same,glycan array binding signal (z-score),[10],0.023
same,glycan array binding signal (z-score),[11],1.3
same,glycan array binding signal (z-score),[12],-0.573
same,glycan array binding signal (z-score),[13],-0.045
same,glycan array binding signal (z-score),[14],0.134
same,glycan array binding signal (z-score),[15],-0.562
same,glycan array binding signal (z-score),[16],-0.42
same,glycan array binding signal (z-score),[17],0.092
same,glycan array binding signal (z-score),[18],-0.23
same,glycan array binding signal (z-score),[19],-0.121
same,glycan array binding signal (z-score),[20],-0.568
same,glycan array binding signal (z-score),[21],3.59
same,glycan array binding signal (z-score),[22],-0.399
same,glycan array binding signal (z-score),[23],-0.041
same,glycan array binding signal (z-score),[24],4.32
same,glycan array binding signal (z-score),[25],0.005
same,glycan array binding signal (z-score),[26],3.7
same,glycan array binding signal (z-score),[27],3.36
same,glycan array binding signal (z-score),[28],-0.24
same,glycan array binding signal (z-score),[29],3.6
